Rows were chosen to be rich in hits. Some 2.5% of all compounds tested hit in one or more screens of this group.
p97 ATPase inh = inhibitors of human p97 ATPase; recombinant p97 ATPase, Kinase-Glo ATP luminescence, 3 h; inhibition, % at 8 µM; 0.42% of 220,000 active; P55072; AID 1481; in the data active = inhibition above about 15%;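 also: 0% = DMSO vehicle and 100% = wells lacking enzyme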
UBC9 SUMO inh = SUMOylation inhibition. P63279. HTRF SUMOylation assay, SAE1/SAE2 + UBC9, in vitro. inhibition, % at 35 µM. 0.36% of 290,000 active. AID 2006; in the data active = inhibition above about 50%, passing the limit was not always enough; inconclusive = no clear call, values can overlap the other calls
G6PDH CS = inhibits Leuconostoc G6PDH, flagging false hits in G6PDH-based assays; Purified L. mesenteroides G6PDH, diaphorase/resazurin coupled fluorescence, 45 min; inhibition, % at 5 µM; 0.12% of 200,000 active; in the data active = inhibition above about 50%
PHOSPHO1 inh = PHOSPHO1 (human) inhibition; recombinant PHOSPHO1, absorbance phosphatase assay; inhibition, % at 13.3 µM; 1.1% of 290,000 active; in the data active = inhibition above about 60%
M18AAP inhibitor = blocks P. falciparum M18 aspartyl aminopeptidase; 1.2% of 290,000 active; AID 1822; inhibition, % at 7.35 µM; recombinant PfM18AAP, H-Glu-NHMec fluorogenic cleavage;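 active = inhibition above the campaign mean inhibition over all tested compounds plus 3 SD, cut at about 28% in these data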;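 also: 0% = plate median of test compound wells and 100% = 2 mM ZnCl2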
HDAC3 inhib = inhibitors of human histone deacetylase 3; O15379; recombinant HDAC3, fluorogenic peptide/trypsin coupled, fluorescence; inhibition, % at 8.3 µM; 0.15% of 320,000 active; in the data active = inhibition above about 26%, passing the limit was not always enough; inconclusive = no clear call, values can overlap the other calls
Target sequence (O15379 whole entry, looked up): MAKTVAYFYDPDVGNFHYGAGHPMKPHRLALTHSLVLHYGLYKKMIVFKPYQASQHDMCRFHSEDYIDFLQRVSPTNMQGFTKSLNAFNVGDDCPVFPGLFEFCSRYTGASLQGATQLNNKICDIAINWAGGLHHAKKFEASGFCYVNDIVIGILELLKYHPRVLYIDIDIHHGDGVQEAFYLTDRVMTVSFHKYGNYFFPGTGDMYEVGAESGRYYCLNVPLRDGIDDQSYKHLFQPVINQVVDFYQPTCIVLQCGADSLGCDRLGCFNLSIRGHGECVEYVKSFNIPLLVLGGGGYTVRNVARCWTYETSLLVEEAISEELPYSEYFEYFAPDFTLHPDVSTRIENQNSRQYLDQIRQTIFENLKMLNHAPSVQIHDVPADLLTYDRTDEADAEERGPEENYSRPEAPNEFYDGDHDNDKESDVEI
The depositor's hits bear a star; u = inconclusive; x = no result shown; ! = not confirmed by another sample.

SMILES	p97 ATPase inh	UBC9 SUMO inh	G6PDH CS	PHOSPHO1 inh	M18AAP inhibitor	HDAC3 inhib
O=C(NCC1OCCCN1S(=O)(=O)c1cc(F)ccc1F)C(=O)NC1CCCCC1 (configuration not stated)	1	-6	17	20	0	-7
CCCCn1c(-c2csc(CC)c2)n[nH]c1=S	-3	2	5	14	22	2
Cc1cc(C(=O)CSc2nnc(NCc3ccccc3)s2)c(C)n1C	3	6	-7	91*	3	-4
N#Cc1cnc(SCCc2ccccc2)nc1N	7	-3	-22	3	5	3
COc1cccc(/C=C/C(=O)c2c(O)cc(C)oc2=O)c1O	1	0	0	0	3	-3
CCOC(=O)[C@H]1[C@H]2COc3ccc(C)cc3[C@@H]2N2C(=O)c3ccccc3NC(=O)[C@@]12C	x	x	x	x	x	6
Cc1cc(C)cc(NC(=O)Cc2ccc(S(=O)(=O)N3CCCC3)s2)c1	x	x	x	x	x	1
CN(C)c1ccc(N=c2sc3ccccc3n2C)cc1	1	-24	5	94*	11	4
CC(=O)N1CCN(C(=S)c2ccc(-c3ccc(Cl)cc3)o2)CC1	5	10	0	74*	11	1
CC1(C)CC(c2nc(-c3ccc(Br)cc3)cs2)CCS1 (configuration not stated)	-5	4	3	-49	-1	12
C=CCc1cccc2cc(C(=O)Nc3ccc(S(=O)(=O)Nc4nnc(CC)s4)cc3)c(=O)oc12	3	22	-22	85*	-1	1
Cc1ccc(C)n1-c1cccc(C(=O)O)c1	x	32	3	79*	x	10
CCN(CC)Cc1cc(O)c(CN(CC)CC)cc1O	2	42	57*	30	29*	x
O=C(COC(=O)C1CCC1)NC(=O)c1ccccc1	x	x	x	x	x	1
CCCn1cnc2cc(NC(=O)c3ccco3)ccc21	x	16	x	63*	6	4
C[C@H](CO)N1C[C@H](C)[C@@H](CN(C)Cc2ccncc2)Oc2ccc(NC(=O)CCCCCC(=O)Nc3ccccc3N)cc2C1=O	x	x	x	x	x	90*
CC(=O)Nc1ccc(NC(=O)C(C)Sc2n[nH]c(-c3ccc(C)cc3)n2)cc1 (configuration not stated)	x	x	x	x	x	-2
COc1ccc(N/C=C2\CCc3ccccc3C2=O)cc1	-9	36	62*	10	37*	8
CN(CCOc1ccccc1)C(=O)C1CCC(=O)N(CCc2ccc(Cl)cc2)C1 (configuration not stated)	x	21	x	13	-2	2
Cc1ccc(N(CC(=O)NC2CCCCC2)C(=O)Cn2nnc(-c3ccc(C)o3)n2)cc1	3	39	9	52	0	9
Cc1sc2c(c1C)C(=O)NC(c1ccccc1F)N2 (configuration not stated)	4	15	x	-117	11	8
O=C1CCCN1CCCN=c1c([N+](=O)[O-])nn(-c2ccc(Cl)cc2)n1O	-4	8	5	-4	13	x
O=C(NC1CCS(=O)(=O)C1)/C(=C\c1ccccc1)NC(=O)c1ccccc1 (configuration not stated)	3	-4	-9	4	-7	3
COCCSc1ccccc1C(=O)N1CCc2ccccc2C1	-1	-3	6	60*	0	-7
c1ccc(Cc2nnc3sc(-c4ccncc4)nn23)cc1	0	6	-10	80*	10	0
CCOc1ccc(N)c(SSc2cc(OCC)ccc2N)c1	x	-8	x	67*	43*	0
CC(C)c1ccc(S(=O)(=O)/N=C2/C=CC(=O)c3ccccc32)cc1	8	95	55*	-32	-8	x
CCCCN(C)C1=Nc2cccc3cccc1c23	3	20	4	63*	1	3
O=C(Cc1cccs1)NNC(=S)NC(=O)c1ccccc1	1	-18	-11	6	35*	3
O=C(N/N=C\c1cn[nH]c1-c1ccc(Cl)cc1)c1cccs1	8	52*	x	42	4	-12

Source: PubChem BioAssay
